Bioassay records deposited in PubChem BioAssay by several laboratories.
14-3-3 Bad PPI: disrupts binding of bovine 14-3-3 zeta to phospho-Bad peptide | 220,000 tested, 0.71% active | inhibition, % at 21.7 µM | TR-FRET 14-3-3zeta/Dy647-pBad peptide displacement, 1 h;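 active = inhibition above about 70%, limit read from the data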;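 also: 0% = full 14-3-3 plus peptide FRET controls and 100% = background without 14-3-3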
Target sequence (P63103 whole entry, looked up): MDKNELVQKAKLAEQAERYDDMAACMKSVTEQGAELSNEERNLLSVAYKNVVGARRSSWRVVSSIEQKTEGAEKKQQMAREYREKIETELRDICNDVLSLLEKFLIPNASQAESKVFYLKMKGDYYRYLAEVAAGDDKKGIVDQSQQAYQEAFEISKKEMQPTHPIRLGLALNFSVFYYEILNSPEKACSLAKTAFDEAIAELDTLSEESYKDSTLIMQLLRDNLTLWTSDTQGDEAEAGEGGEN
eIF4E 4G PPI: eIF4E/eIF4G interaction inhibition in translation initiation. P63073+Q04637. inhibition, % at 21.7 µM. TR-FRET eIF4E-eIF4GI(517-606) binding, 2 h. 220,000 tested, 0.37% active;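 active = inhibition above about 30%, limit read from the data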;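 also: 0% = full FRET control wells and 100% = background wells lacking eIF4GI fragment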
Mcl1-Noxa inh: disrupts binding of human Mcl-1 to Noxa peptide | inhibition, % at 21.7 µM | 220,000 tested, 1.5% active | TR-FRET Mcl-1/Noxa peptide binding, 2 h | AID 1022;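 active = compounds that cut the protein-peptide binding signal by more than 50% relative to plate controls in a single-dose test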;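 also: His-tagged Mcl-1 with rhodamine Noxa BH3 peptide and terbium anti-His antibody; 0% = Mcl-1 plus Noxa peptide wells and 100% = peptide-only wells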
Target sequence (Q07820 whole entry, looked up): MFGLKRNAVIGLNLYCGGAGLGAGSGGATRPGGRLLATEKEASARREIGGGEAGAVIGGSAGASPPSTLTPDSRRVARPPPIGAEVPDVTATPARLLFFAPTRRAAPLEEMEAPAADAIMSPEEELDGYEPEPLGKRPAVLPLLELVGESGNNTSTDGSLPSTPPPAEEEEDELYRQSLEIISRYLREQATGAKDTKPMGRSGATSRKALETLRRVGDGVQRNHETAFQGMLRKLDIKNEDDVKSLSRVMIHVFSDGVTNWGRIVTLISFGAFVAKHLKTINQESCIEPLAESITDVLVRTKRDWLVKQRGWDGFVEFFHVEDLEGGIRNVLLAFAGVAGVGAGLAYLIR
Mcl-1 Bim block: disrupts Bim peptide binding to human Mcl-1. Bead-based flow cytometry, Bim peptide-Mcl-1 binding. inhibition, % at 10 µM. 190,000 tested, 0.1% active. AID 1009; in the data active = inhibition above about 40%;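 also: 0% = no compound tracer wells and 100% = peptide blocker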
MCL1 BIM primary: disrupts human MCL1 binding to BIM-BH3 peptide; Q07820; GST-MCL1 / FITC-Bim-BH3 fluorescence polarization; inhibition, % at 10.9 µM; 320,000 tested, 0.68% active; AID 2057;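 active = inhibition above the mean inhibition of all tested compounds plus 3 SD, set per campaign, cut at about 40% in these data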;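 also: 0% = DMSO wells and 100% = unlabeled Bim-BH3 peptide control; higher means more loss of mP so more displacement of Bim peptide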
Mcl1-Bid inh: Mcl-1/Bid interaction inhibition; Q07820; TR-FRET Mcl-1/Bid-Dy647 peptide binding, 1536-well; inhibition, % at 21.7 µM; 220,000 tested, 0.97% active;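 active = compounds that cut the binding signal by more than half at the single screening dose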;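 also: His-tagged Mcl-1 with europium anti-His antibody binding Bid BH3 peptide; 0% = Mcl-1 plus peptide wells and 100% = peptide-only wells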
* = called active by the depositor; x = no result given; [ ] = another dose, or the depositor's remark. A selection: hits, their analogues and other compounds. The true share with any hit is near 2.6%.

SMILES	14-3-3 Bad PPI	eIF4E 4G PPI	Mcl1-Noxa inh	Mcl-1 Bim block	MCL1 BIM primary	Mcl1-Bid inh
CC1C(c2ccccc2)N(C)CCC12NC(=O)NC2=O (configuration not stated)	-10	-4	-17	0	6	88*
CC(C)[C@H](NC(=O)[C@@H]1Cc2c([nH]c3ccccc23)C2c3ccccc3C(=O)N21)C(=O)N1CCC[C@@H]1C(=O)O (some centres not stated)	x	x	x	x	4	x
COc1ccc2cc3c(N)nn(C(=O)c4ccc(F)cc4)c3nc2c1	0	5	3	x	-3	-22
COc1cccc2c(SCC(=O)N/N=C/c3ccccc3)cc(C)nc12	1	-5	13	16	0	1
CS(=O)(=O)Nc1ccccc1C(=O)Nc1cc(Cl)cc(Cl)c1	19	1	24	0	0	26
O=C1CCCC2=C1C(c1ccc(Br)cc1)c1c([nH]c(=S)[nH]c1=O)N2 (configuration not stated)	38	59*	53*	-4	6	-7
COc1ccc(C)cc1N1CC(C(=O)Nc2ccccc2C(=O)NC2CC2)CC1=O (configuration not stated)	x	x	x	x	-16	x
Cc1nc(C(C)(C)O)n(-c2ccccc2)n1	-12	92*[fluorescence artefact?]	5	0	-4	-10
CCN(C(=O)c1cc2c(C)nc3ccccc3c2o1)c1cc(Cl)ccc1OC	-2	-2	-28	x	-1	-40
Nc1nc(N2CCN(c3ccccc3)CC2)n[nH]1	72*	1	12	1	-3	-57
O=S(=O)(c1ccc(NC(=S)NCc2cccnc2)cc1)N1CCCCC1	-3	3	20	x	3	96*
Cc1cc(Br)ccc1NC(=O)C1CCN(S(=O)(=O)c2cnc[nH]2)CC1	x	x	x	x	-7	x
COC(=O)CCC(=O)OC1(C)C(=O)C2=CN(c3ccc(OC)cc3)C(c3ccc(OC)cc3)=CC2=C(Br)C1=O (configuration not stated)	x	x	x	x	13	x
O=C(c1ccc(F)cc1)N1CCN(Cc2ccccc2Br)CC1	48	-2	1	-9	0	60*
CC(C)c1cc(C(=O)Nc2cccc(Cl)c2)no1	-2	63*[fluorescence artefact?]	5	0	3	-8
Cc1ccc(SC2=C(Sc3ccc(C)cc3)C(=O)c3ccccc3C2=O)cc1	3	3	69*	x	31	1
c1ccc2[nH]c(-c3ccncc3)nc2c1	2	2	5	1	10	-47
CCCNC(C)C(=O)Nc1ccccc1C (configuration not stated)	6	3	-26	-1	7	-3
COCCn1nnnc1C(c1ccc(Cl)cc1)N1CCSCC1 (configuration not stated)	75*	4	22	2	9	-25
O=C1C(Nc2ccccc2)=C(N2CCCCC2)C(=O)c2ccccc21	5	5	8	1	1	-33
COc1cccc(CN(C(=O)/C=C/c2ccc(Cl)cc2)C2CCS(=O)(=O)C2)c1 (configuration not stated)	28	2	37	1	7	84*
CS(=O)(=O)Nc1ccccc1C(=O)Nc1cccc(Cl)c1	77*	7	19	1	8	-5
COc1ccc(N/C=C2\C(=O)CCc3c2oc2cc(Cl)c(O)c(Cl)c32)cc1	25	8	74*	x	32	86*
Cc1ccc(Cl)cc1N1CCN(C(=O)CSc2ccsc2[N+](=O)[O-])CC1	-4	6	55*	-8	11	-16
CCOc1cc(CNc2ccc(O)cc2)cc(Br)c1OCc1ccccc1F	-4	0	-3	-2	17	-15
SMILES	14-3-3 Bad PPI	eIF4E 4G PPI	Mcl1-Noxa inh	Mcl-1 Bim block	MCL1 BIM primary	Mcl1-Bid inh
CCC(=O)NCC(c1cccs1)N1CCOCC1 (configuration not stated)	85*	5	19	-1	7	-13
COc1ccc(CC(=O)Oc2ccc(Cl)cc2Br)cc1S(=O)(=O)N1CCOCC1	x	x	x	x	0	x
O=C1c2cccnc2C(Nc2ccc(Br)cc2)N1Cc1cccs1 (configuration not stated)	52	1	28	1	0	62*
COc1cccc(NC(=O)COc2ccc(N3CC(C(=O)NCC(C)C)CC3=O)cc2)c1 (configuration not stated)	6	72*	17	1	-26	-6
CCOc1ccc(S(=O)(=O)N2CCC(C(=O)NCc3ccncc3)CC2)cc1C	x	x	x	x	-1	x
Cc1ccc(/C=C/C(=O)Nc2ccc(N(C)C)cc2)o1	3	1	95*	2	10	10
CC1(C)CC(=O)c2ccc(OCc3ccc([N+](=O)[O-])cc3)cc2O1	-10	34*	2	x	-15	-13
CCS(=O)(=O)C1=NN2C(=N)/C(=C\c3ccc(OC(=O)c4ccco4)c(Br)c3)C(=O)N=C2S1	x	x	x	x	-7	x
CCOc1ccc(C(Nc2cccnc2)c2cc(Cl)c3cccnc3c2O)cc1 (configuration not stated)	21	28	96*	-5	28	95*
CNC(=O)COC(=O)c1cc(-c2ccccc2)nn1-c1ccccc1	0	1	14	2	2	0
O=C(CN1C(=O)C2C3C=CC(C3)C2C1=O)NCc1ccccc1 (configuration not stated)	-5	-2	3	-1	7	0
Cc1sccc1/C=N/NC(=O)c1cccc2ccccc12	-1	-4	92*	-2	5	-10
CCC(=O)Nc1ccc2c(c1)nc1n2CCN(C2CCCCC2)C1	-16	1	26	1	22	-60
CCOc1cc(CNc2ccccc2SC)ccc1O	18	-4	-5	-7	0	-7
CSCCC(NS(=O)(=O)c1ccccc1F)C(=O)NCCCn1nc(C)cc1C (configuration not stated)	x	x	x	x	-1	x
Cc1cc(NS(=O)(=O)c2ccc(Nc3nc(-c4ccc(C)c(C)c4)cs3)cc2)no1	42	8	39	-1	-3	9
Cc1ccc(CNC(=O)c2cc(Cl)cc(Cl)c2)n1C	x	x	x	x	1	x
CN(C)c1ccc(C(=O)Nc2nnc(-c3ccc(Cl)cc3)o2)cc1	24	2	69*	0	15	48
O=C(N=Nc1c(O)[nH]c2ccc([N+](=O)[O-])cc12)c1ccccc1[N+](=O)[O-]	3	2	14	x	8	-8
O=C(Nc1ccc2c(c1)OCO2)c1cc(-c2ccc(O)cc2)on1	x	x	x	x	12	x
O=C(O)c1ccccc1C(=O)c1ccc(Br)s1	-2	2	54*	1	-1	-20
O=[N+]([O-])c1ccc(-c2nc3ccc([N+](=O)[O-])cc3[nH]2)cc1	37	-15	63*	0	8	78*
COc1cc2[nH]c(=S)n(N(C(C)=O)C(C)=O)c(=O)c2cc1OC	6	9	8	-3	-14	97*
